Assay results as given in the supplement of paper PMC6555819.

Assays:
Assay in all cases: PBM binding z-score (relative to random genomic background probes); higher = stronger binding; sequences stand for … in GC…GCGATTGACAGCGTAGAATGAAGG
[1] = tested on: PPARg:RXRa DBDmut IVT, anti-RXR (DBD mutation: RXRa K156A/R161A, NR concentration 270 nM, RXRa partner concentration 90 nM)
Outline: (§1)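 For binding z-scores, the reference was random background probes on custom Agilent 4×180K protein-binding microarrays. These arrays were incubated 1 h with ligand-free nuclear receptor dimers in PBS pH 7.4, 2% milk, 0.02% Triton X-100, 1 mM DTT, 0.2 mg/mL BSA and 0.4 mg/ml salmon testes DNA. Fluorescence was scanned after antibody detection of each partner (one per run) and regression-normalized.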

[2] = tested on: PPARg:RXRa IVT, anti-PPARg (NR concentration 270 nM, RXRa partner concentration 90 nM)
Outline: as §1

[3] = tested on: PPARg DBDmut:RXRa IVT, anti-PPARg (DBD mutation: PPARg1 K132A/R137A, NR concentration 270 nM, RXRa partner concentration 90 nM)
Outline: as §1

[4] = tested on: PPARg DBDmut IVT, anti-PPARg (DBD mutation: PPARg1 K132A/R137A, NR concentration 270 nM)
Outline: as §1

[5] = tested on: PPARg homodimer (NR concentration 180 nM)
Outline: as §1

[6] = tested on: PXR:RXRa (NR concentration 270 nM, RXRa partner concentration 90 nM)
Outline: as §1

[7] = tested on: PXR homodimer (NR concentration 270 nM)
Outline: as §1

[8] = tested on: RARa:RXR (NR concentration 270 nM, RXRa partner concentration 90 nM)
Outline: as §1

[9] = tested on: RARa homodimer (NR concentration 270 nM)
Outline: as §1

[10] = tested on: RARb:RXRa (NR concentration 270 nM, RXRa partner concentration 90 nM)
Outline: as §1

[11] = tested on: RARb homodimer (NR concentration 270 nM)
Outline: as §1

[12] = tested on: RARg:RXRa (NR concentration 270 nM, RXRa partner concentration 90 nM)
Outline: as §1

[13] = tested on: RARg homodimer (NR concentration 270 nM)
Outline: as §1

[14] = tested on: RXRa DBDmut IVT, anti-RXR (DBD mutation: RXRa K156A/R161A, NR concentration 90 nM)
Outline: as §1

[15] = tested on: RXRa homodimer (NR concentration 180 nM)
Outline: as §1

[16] = tested on: THRa:RXRa (NR concentration 90 nM, RXRa partner concentration 90 nM)
Outline: as §1

[17] = tested on: THRa homodimer (NR concentration 90 nM)
Outline: as §1

[18] = tested on: VDR homodimer (NR concentration 270 nM)
Outline: as §1

| Sequence | PBM binding z-score [1] | PBM binding z-score [2] | PBM binding z-score [3] | PBM binding z-score [4] | PBM binding z-score [5] | PBM binding z-score [6] | PBM binding z-score [7] | PBM binding z-score [8] | PBM binding z-score [9] | PBM binding z-score [10] | PBM binding z-score [11] | PBM binding z-score [12] | PBM binding z-score [13] | PBM binding z-score [14] | PBM binding z-score [15] | PBM binding z-score [16] | PBM binding z-score [17] | PBM binding z-score [18] |
| --- | --- | --- | --- | --- | --- | --- | --- | --- | --- | --- | --- | --- | --- | --- | --- | --- | --- | --- |
| CGTCCAAGTTCAAAGGTCAGTGAAGAGATGACGG | 0.396 | 2.79 | 0.887 | 0.712 | 4.76 | 6.79 | 4.04 | 7.83 | 2.04 | 5.11 | 4.6 | 7.24 | 6.28 | 4.85 | 8.41 | 3.84 | 0.506 | 5.47 |
| TCTATTAGTTGAAGGGCAACTGACGAGTCCGTTT | 2.25 | 0.905 | 0.468 | 0.573 | 0.905 | 0.88 | 0.479 | 1.08 | 1.44 | 1.6 | 1.26 | 0.617 | 0.548 | 1.49 | 0.829 | 0.242 | -0.0338 | 1.4 |
| TCTCGGGGGACACGAAGGTCAGAGCTTTCCAGAG | 2.39 | 3.51 | 2.53 | 5.36 | 2.05 | 3.27 | 1.24 | 3.29 | 0.556 | 3.73 | 4.17 | 4.68 | 5.9 | 1.89 | 3 | 3.32 | 1.58 | 1.76 |
| TCTTGTAGATCAGCTGGTTAAGAAAGCTGGCCAA | 1.46 | -0.0157 | -0.253 | -0.0877 | -0.903 | 0.0917 | -0.51 | 0.0228 | -0.485 | -0.526 | -0.771 | -0.465 | -0.758 | 0.269 | -0.351 | -0.515 | -1.3 | -0.694 |
| TCTCGGAAGACACGAAAGGTCAGAGCTCGACATC | 2 | 1.27 | 0.544 | -0.207 | 3.09 | 3.58 | 0.388 | 4.27 | 1.14 | 3.73 | 4.18 | 4.01 | 4.27 | 1.06 | 4.27 | 2.58 | 0.266 | 0.21 |
| ACTATTAGTGGACTTAGGGCAACCGATACGACGC | 0.261 | 0.425 | 0.622 | 0.53 | -0.531 | -0.184 | 0.307 | -0.1 | 0.447 | 0.196 | 0.427 | 0.269 | 0.779 | 0.397 | 0.286 | 1.17 | 0.136 | 0.0269 |
| AGAACGAGGGCAATGAGTTGCTAGCACGGGTGGC | 3.04 | 2.38 | 0.736 | -0.0393 | -0.0603 | 0.451 | 0.523 | 0.256 | -0.567 | 1.98 | 0.949 | 0.847 | 1.24 | 1.67 | 0.545 | 0.677 | -0.316 | 1.49 |
| CCTAGCAGGCCAATCTGGGTCACTCCAGGCTTGA | 4.25 | 4.76 | -0.633 | -1.01 | 0.639 | 0.543 | -0.635 | 0.754 | -0.716 | 1.48 | 2.01 | 0.98 | 1.01 | -0.206 | 0.548 | 3.49 | 0.312 | -0.0635 |
| CAAACTAGGTCTCAGAGGTCAAAGTCCGTGCGTA | 5.55 | 5.54 | 0.45 | 0.559 | 2.98 | 5.51 | 2.93 | 5.67 | 1.38 | 3.88 | 4.68 | 5.13 | 4.6 | 1.65 | 6.01 | 3.63 | 1.7 | 4.57 |
| CTTACAGGGTCAGCTAGGCCAGAGTAGGGACGGC | 2 | 2.59 | -0.146 | -0.1 | 0.148 | 1.88 | -0.368 | 2.75 | 0.0802 | 4.04 | 3.2 | 4.47 | 4.97 | 1.83 | 4.42 | 2.97 | 0.729 | 0.875 |
| GAAACAGGGTCAAGGCCAGAGTACGCGTATTGAT | 4.14 | 5.29 | 1.43 | 1.01 | 2.18 | 4.41 | 0.162 | 4.58 | 0.267 | 4.73 | 4.02 | 5.52 | 5.06 | 2.9 | 6.17 | 3.85 | 1.44 | 2.56 |
| TCAGACAGGCGAAGGTAACTCAGGTACGCAGTCG | 1.62 | -0.431 | -0.529 | -0.776 | -0.126 | 0.167 | -0.281 | 0.0245 | -0.553 | 0.0079 | -0.405 | -0.089 | -0.377 | 0.863 | 0.579 | 0.951 | -0.297 | -0.35 |
